CYP2C19 act: human CYP2C19 activators, primary screen, biochemical, luminescence; activation factor at 5 µM; recombinant CYP2C19, luciferin-H EGE luminescence; hits give high values; 0 = fully inhibited enzyme, 1 = untreated enzyme; 96,000 tested, under 10 active; Cytochrome P450 2C19 (Homo sapiens), P33261;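 active means activation factor of at least 2 at 5 µM in the primary screen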;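 further: 0 = wells with 2.5 mM tranylcypromine and 1 = vehicle-only wells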
Target sequence (P33261 whole entry, looked up): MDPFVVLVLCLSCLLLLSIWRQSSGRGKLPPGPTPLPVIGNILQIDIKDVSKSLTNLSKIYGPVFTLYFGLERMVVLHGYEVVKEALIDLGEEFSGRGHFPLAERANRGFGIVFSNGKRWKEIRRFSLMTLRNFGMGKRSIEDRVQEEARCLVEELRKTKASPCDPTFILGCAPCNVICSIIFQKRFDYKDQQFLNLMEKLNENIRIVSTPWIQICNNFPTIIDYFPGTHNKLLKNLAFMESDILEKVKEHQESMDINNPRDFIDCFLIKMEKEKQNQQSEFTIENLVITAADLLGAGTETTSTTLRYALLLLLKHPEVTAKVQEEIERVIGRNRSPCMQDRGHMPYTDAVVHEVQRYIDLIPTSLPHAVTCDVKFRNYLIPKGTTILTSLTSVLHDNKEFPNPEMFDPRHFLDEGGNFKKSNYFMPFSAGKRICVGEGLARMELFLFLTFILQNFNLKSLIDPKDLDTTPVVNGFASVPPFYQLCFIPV
CYP2C19 inh: blockers of cytochrome P450 2C19 activity – biochemical, luminescence, ADME assay, primary screen; P33261; CYP2C19 Supersomes, luciferin-H EGE luminescence, 30 min; inhibition, % at 5 µM; 96,000 compounds, 21% hits; AID 778, 2007;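 active means CYP2C19 inhibition above a set limit at 5 µM in the primary screen, cut at about 50% in these data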;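 further: plate controls were negative control wells for no effect and 2.5 mM tranylcypromine positive control for full effect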
CYP2C9 inh: blockers of cytochrome P450 2C9 activity – biochemical, luminescence, ADME assay, primary screen; P11712; CYP2C9 Supersomes, luciferin-H conversion; inhibition, % at 5 µM; 96,000 compounds, 20% hits;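 active means blocking of liver enzyme CYP2C9 beyond about 50% at 5 µM, limit read from the data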
CYP2C9 activ: human CYP2C9 activators, primary screen, biochemical, luminescence; recombinant CYP2C9, luciferin-H conversion; hits give high values; factor 1 = untreated enzyme, 0 = blocked; activation factor at 5 µM; 96,000 compounds, 1.4% hits;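 active means activation factor of 2 or more for CYP2C9 at a 5 µM dose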;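 further: 0 = sulfaphenazole-blocked wells and 1 = vehicle-only wells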
The depositor's hits bear a star. Only some compounds are listed: those with a hit (about 31% of all), similar ones and a draw of the others.

SMILES	CYP2C19 act	CYP2C19 inh	CYP2C9 inh	CYP2C9 activ
CC(C)(C)c1ccc(-c2n[nH]c(=S)n2C2CCCC2)cc1	0.7	26	11	0.9
CCCCN(C(=O)NC(=O)Nc1ccccc1C)S(C)(=O)=O	0.7	27	53*	0.5
CCOc1ccc(C2CC(c3ccccc3)Nc3nc(N)nn32)cc1 (stereo not given)	0.8	24	51*	0.5
CSc1cccc(NC(=O)C2CCCN(S(=O)(=O)c3cnc[nH]3)C2)c1 (stereo not given)	0	98*	93*	0.1
COc1ccc2[nH]c3c(N4CCC(O)(c5cccc(C(F)(F)F)c5)CC4)ncnc3c2c1	0.6	40	67*	0.3
COC(=O)C1C(=O)C2=C(CC1C)NC(=O)CC2c1ccccc1 (stereo not given)	0.8	25	29	0.7
COc1ccc(C(=O)/C=C(/C)N(C)C)cc1	0.9	15	0	1
COc1ccccc1N1CCN(CC(=O)c2c(C)n(C)c3ccccc23)CC1	0.5	54*	-64	1.6
COCCN(CC(=O)NC1CCCCC1)C(=O)CSc1nc2ccccc2o1	0.1	92*	46	0.5
Cc1ccc(N(C(C)C(=O)Nc2cc(Cl)ccc2Oc2ccccc2)S(C)(=O)=O)cc1 (stereo not given)	0.1	86*	77*	0.2
CCCCNC(=O)OCCNC(=O)NC	1	3	5	1
Cc1cc(C(F)(F)F)nn1CCCNC(=O)c1cnccn1	0.5	50*	8	0.9
COc1cc(/C=N/N2C(=O)c3ccccc3NC2(C)c2cccc([N+](=O)[O-])c2)cc(Br)c1O (stereo not given)	0.5	50*	92*	0.1
CCOc1ccccc1C(=O)NCCCCCC(=O)O	0.9	14	-22	1.2
Cc1cccc(NC(=O)CCN2C(=O)C3C4C=CC(C4)C3C2=O)n1 (stereo not given)	0.7	28	-8	1.1
Cc1ccccc1CNC(=O)c1ccccc1	0.4	57*	11	0.9
O=C(OCc1nnc(-c2ccccc2)o1)C1=COCCO1	0.5	51*	-1	1
CCOC(=O)N1CCC(n2c(SCC(=O)N3CCC(C)CC3)nc3ccccc3c2=O)CC1	0.4	57*	60*	0.4
COc1ccccc1-c1noc(CCC(=O)Nc2cccc(C)c2)n1	0.3	74*	42	0.6
COC(=O)CNC(=O)CSc1nc(N)cc(=O)[nH]1	1.1	-12	13	0.9
O=C(COC(=O)C12CC3CC(CC(C3)C1)C2)Nc1ccc(OC(F)F)cc1	1.2	-18	-21	1.2
Cn1cccc1CNCc1ccccc1Cl	0.6	38	2	1
COc1ccc(-n2c(-c3ccccc3)nnc2-c2ccc(Cl)cc2)cc1	1	-1	-4	1
CC(=O)Oc1ccc(NC(=O)Cc2ccccc2)cc1	0.6	44	21	0.8
O=C(Nc1ncn[nH]1)c1ccc(Cl)c(S(=O)(=O)N2CCCCCC2)c1	1	1	2	1
SMILES	CYP2C19 act	CYP2C19 inh	CYP2C9 inh	CYP2C9 activ
C=CCNC(=O)c1onc(CCl)c1C(=O)OC	1	2	0	1
CSc1nnc(-c2nnc(SC)n2-c2ccccc2)n1-c1ccccc1	1	1	-4	1
Cc1ccc(S(=O)(=O)N(C)CC(=O)N2CCOCC2)cc1	1	2	-36	1.4
C=C(Cl)COc1ccc2c(CCC)cc(=O)oc2c1	0.8	23	27	0.7
Cc1cccc(NC(=O)c2oc3ccc(S(=O)(=O)N4CCOCC4)cc3c2C)c1C	1.1	-8	28	0.7
CC(C)[C@H](NC(=O)OCc1ccccc1)C(=O)OCC(=O)NC1CCCCC1	0.2	78*	81*	0.2
COc1ccccc1C(=O)N/C(N)=N/c1nc2ccccc2o1	0.9	6	1	1
CCOc1ccccc1NC(=O)Cn1c(=O)n(CCC(=O)NC2CCCC2)c(=O)c2ccccc21	0.6	40	74*	0.3
CCOC(=O)c1sc(NS(=O)(=O)c2ccccc2Cl)nc1C	0.5	52*	96*	0
CC1(C)NC(=O)N(CCCOc2ccc(Br)cc2Cl)C1=O	0.1	92*	51*	0.5
COC(=O)c1cn(CCOc2ccc(C)cc2)c2ccccc12	0.3	69*	70*	0.3
Cc1ccc(C)c(-n2ccnc2SCC(=O)O)c1	1	4	59*	0.4
Cn1nc(C(F)(F)F)c(C#N)c1N1CCN(c2cccc(C(F)(F)F)c2)CC1	0.9	15	17	0.8
COC(=O)Nc1ccc(OC)c(OC)c1	0.9	9	10	0.9
COc1ccc(-c2nc(C(N)=O)c3[nH]c(=O)n(-c4cccc(C)c4)c3n2)c(OC)c1	1.1	-7	18	0.8
COC(=O)C1(c2ccccc2)NC(c2cccs2)C2C(=O)N(C)C(=O)C21 (stereo not given)	1	0	-12	1.1
Cc1ccc2nc(/C(C#N)=C\c3cc(C)n(-c4cccc([N+](=O)[O-])c4)c3C)[nH]c2c1	0.5	48	84*	0.2
CCOC(=O)C1CCCN(C(=O)Nc2cccc(Cl)c2)C1 (stereo not given)	0.4	60*	40	0.6
COc1ccc(NC(=O)CCNC(C)=O)cc1NS(=O)(=O)c1ccc(F)cc1	0.5	52*	29	0.7
Cc1sc(NC(=O)c2ccco2)c(CN2CCN(c3ccc(F)cc3)CC2)c1C	0.5	55*	48	0.5
COc1ccc(S(=O)(=O)n2oc(=O)cc2-c2ccccc2)cc1	0.7	30	1	1
CC1(C)NC(C)(C)C(O)(C(N)=O)C1=O (stereo not given)	1	-4	-22	1.2
O=S(=O)(Nc1nc2ccccc2[nH]1)c1ccc2ccccc2c1	0.3	74*	44	0.6
COC(=O)c1cc2ccsc2n1CC(=O)NCC1CCCO1 (stereo not given)	0.6	36	8	0.9
O=C(CN1CCN(CCC(=O)Nc2ccccc2F)CC1)Nc1ccc(Cl)cc1	0.8	23	46	0.5
CN(C)/C=C(\C=N\OCc1ccc(Cl)cc1Cl)C(=O)Nc1ccc(Cl)c(Cl)c1	1.1	-9	-11	1.1
CS(=O)(=O)n1nc(-c2ccc(Cl)cc2)nc1SCc1ccccc1	0.5	51*	69*	0.3
